High-throughput results as filed in PubChem.
Only some compounds are listed: those with a hit (about 1.5% of all), similar ones and a draw of the others.
LANA-H2B inh: blocks KSHV LANA binding to histone H2A/H2B | 320,000 tested, 0.6% active | AID 2629 | Q9QR71 | cell-free LANA-H2A/H2B peptide, fluorescence polarization | inhibition, % (test concentration not listed); in the data active means inhibition mostly above about 10%, no sharp cut-off; inactive means mostly below about 6.7%
LANA DNA inh: KSHV C-LANA DNA binding inhibition; MBP-C-LANA/FAM-LBS DNA binding, fluorescence polarization; inhibition, % at 9 µM; 340,000 tested, 0.078% active; AID 504423;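 active means highest replicate inhibition at or above 60% at 9 µM, even if other replicates fall short; inactive means all replicates below 60% inhibition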;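 further: 0% = neutral control wells and 100% = 4 µM acridine orange control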
Keap1 Nrf2 FP: inhibitors of human Keap1-Nrf2 protein-protein interaction; Q14145; Keap1 Kelch-Nrf2 peptide fluorescence polarization, 1536-well; inhibition, % at 9.4 µM; 340,000 tested, 0.15% active; in the data active means inhibition above about 12%;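 further: human Keap1 Kelch domain with fluorescein labeled Nrf2 9mer peptide probe; 0% = neutral control wells and 100% = peptide positive control; higher means more block of Keap1 binding to Nrf2 peptide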
E coli Lon inh: E. coli protease La inhibition; P0A9M0; purified E. coli Lon protease, fluorescence polarization; inhibition, % at 7.94 µM; 360,000 tested, 0.42% active; AID 602123; in the data active means inhibition above about 13%, passing the limit was not always enough;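 further: 0% = enzyme with probe and DMSO and 100% = no enzyme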
GLD-1 RNA inh: GLD-1-TGE RNA interaction inhibition (C. elegans). Q17339. purified GLD-1 + fluorescein TGE RNA, fluorescence polarization. inhibition, % at 5.96 µM. 320,000 tested, 0.44% active;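 active means percent inhibition above a per-plate cutoff, the plate mean of test compounds plus 3 SD, cut at about 30% in these data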;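 further: 0% = DMSO wells with GLD-1 and probe and 100% = wells lacking GLD-1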
EBV gp42 inh: EBV gp42 inhibition; Q1HVG2; Fluorescence polarization binding assay, mP read-out; inhibition, % (tested at 21.74 µM); 220,000 tested, 0.42% active; in the data active means inhibition above about 50%
Keap1 TSA: Keap1 (human) Kelch domain binding. shares compounds with Keap1 Nrf2 FP. Keap1 Kelch thermal shift, delta Tm; stronger effect = higher value. 400 tested, 8% active. max delta Tm, degrees C; in the data active means max delta Tm above about 0.48 degrees C
eLon confirm: confirmation of E. coli Lon protease inhibitors | shares compounds with E coli Lon inh | purified E. coli Lon, fluorescence polarization | inhibition, % at 7.94 µM | 1,400 tested, 31% active | AID 602230; in the data active means inhibition above about 16%;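 further: 0% = enzyme with probe and DMSO and 100% = no enzyme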
* = called active by the depositor; i = inactive; . = no result shown; + = active, no number.

SMILES	LANA-H2B inh	LANA DNA inh	Keap1 Nrf2 FP	E coli Lon inh	GLD-1 RNA inh	EBV gp42 inh	eLon confirm	others
CCOC(=O)[C@]12CCCC=C1N(Cc1cccc3ccccc13)C(=O)[C@H](CC(=O)NCc1ccccc1)C2	.	.	.	4	.	.	.
CC/C(=C/c1sc2ccc(C)cc2[n+]1CCCS(=O)(=O)[O-])SC	3	.	.	.	-1	-4	.
Nc1c(Cl)ncnc1NCc1ccccc1	6	28	31*	-8	7	.	.	Keap1 TSA=0
O=C1c2ccccc2-c2onc3ccc(N4CCCC4)c1c23	.	12	16*	160*	.	26	-21	Keap1 TSA=0.22
CCNc1ccc2noc3c2c1C(=O)c1ccccc1-3	28*	65*	21*	+	192*	56*	183*	Keap1 TSA=0.83*
O=c1cc(CSc2nnc(Nc3ccccc3F)s2)nc2sccn12	-5	-1	3	5	4	-21	.
O=C(CS(=O)(=O)c1ccccc1)Nc1ccc(Br)cn1	3	0	3	-3	1	-6	.
CCCCN1C(=O)/C(=C/C=C2\SCCN2C)SC1=S	.	-14	-186	i	.	-273	.
COc1ccc2ccccc2c1C(O)c1nccn1C (stereo unspecified)	38*	55	33*	55*	145*	60*	168*	Keap1 TSA=0.1
CC1CCN(C(=O)C(C)NCc2ccc(F)cc2)CC1 (stereo unspecified)	3	1	1	36*	11	.	3
O=C(NC1(O)C(=O)c2ccccc2C1=O)c1ccccc1	1	3	-12	-2	4	4	.
CC(Oc1ccccc1)C(=O)N/N=C/c1ccccn1 (stereo unspecified)	3	1	2	-8	7	-6	.
CCCCC1OC2(C)OC(=N)C1(C#N)C(C#N)(C#N)C2c1ccccc1 (stereo unspecified)	10	57	30*	29*	23	9	11	Keap1 TSA=-0.12
O=C(COc1cccc(F)c1)Nc1nc(-c2ccccn2)cs1	.	.	.	7	.	.	.
CO/N=C\CC(=O)Nc1ccc(Cl)c(Cl)c1	-7	1	-1	17*	3	5	14
COc1ccccc1N1CCN(C(=O)CCC(=O)N2CCN(c3ccccc3OC)CC2)CC1	2	1	-6	-1	-10	.	.
CC(=O)N1c2ccc(S(=O)(=O)N3CCCC(C(=O)NC4CCCC(C)C4C)C3)cc2CC1C (stereo unspecified)	10	0	0	-4	-1	.	.
COc1ccc(Cc2c(-c3cccc(Cl)c3)nc3ccc(Cl)cn23)c(C)c1	.	.	.	-16	.	.	.
CCN1CC=C2C(C#N)=C(N)C(C#N)(C#N)C(CCc3ccccc3)C2C1 (stereo unspecified)	25*	54	22*	27*	110*	81*	21*	Keap1 TSA=-0.04
Cc1c(C=O)c2ccccn2c1C(=O)c1cccs1	4	13	4	31*	79*	35	22*
COCCSc1nnc(NC(=O)CSc2ccccc2)s1	-4	1	-3	0	-4	9	.
COc1ccc(-c2cc(NC(C)=O)c3ncc(-c4ccccc4)n3c2)c(OC)c1	.	.	.	-23	.	.	.
CCCCOc1[nH]c2nc(-c3ccco3)n(Cc3ccco3)c(=N)c2c1C#N	11	36	16*	51*	107*	55*	10	Keap1 TSA=0.23
CCCCn1c2ccccc2c2cc(CC(N)=O)ccc21	3	-3	-2	13	3	-9	.
CCN(CC)C(=O)C1c2ccccc2Oc2ccccc21	14*	77*	39*	+	169*	.	-51	Keap1 TSA=-0.12
Cn1c(=O)c(NCCc2ccccc2)c2c3c(cccc31)C(=O)c1ccccc1-2	128*	101*	45*	+	+	+	-457	Keap1 TSA=0
